# Laboratory results: PubChem BioAssay (EPA / NIEHS)
# Values joined by “and” are separate entries in the source; they are usually repeats but may differ in a detail not shown here. Identical values can stand only once. Active and inactive are the calls of the source. How the source made its calls: active means hit-call score of the fitted dose curve at least 0.9, where 1 is the maximum; inactive means score below 0.9.
# Key:
# [1] = read-out: urokinase Plasminogen Activator (uPA), PLAU (gene 5328); assay: BSK_BF4T_uPA: BioMAP Diversity Plus: BF4T Assay for urokinase Plasminogen Activator (uPA) Biomarker Activity (AID 2284275); details: primary human bronchial epithelial cells with fibroblasts
# Summary of the method: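 Co-culture of human bronchial epithelial cells and dermal fibroblasts; uPA quantified by ELISA 24 hours after dosing, fitted relative to DMSO. Parallel SRB total-protein staining assessed overt cytotoxicity.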
# [2] = read-out: Matrix Metallopeptidase 9 (MMP9), MMP9 (gene 4318); assay: BSK_BF4T_MMP9: BioMAP Diversity Plus: BF4T Assay for Matrix Metallopeptidase 9 (MMP9) Biomarker Activity (AID 2284276); details: primary human bronchial epithelial cells with fibroblasts
# Summary of the method: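 Co-culture of human bronchial epithelial cells and dermal fibroblasts dosed for 24 h; MMP-9 quantified by ELISA and fitted upward versus DMSO. Cytotoxicity monitored in parallel cultures by SRB total-protein staining at the biomarker time point.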
# [3] = read-out: Interleukin-8 (IL8), CXCL8 (gene 3576); assay: BSK_IMphg_IL8: BioMAP Diversity Plus: IMphg Assay for Interleukin-8 (IL8) Biomarker Activity (AID 2284277); details: primary human endothelial cells with macrophages
# Summary of the method: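 Co-culture of human venular endothelial cells and macrophages exposed to chemicals for 24 h; IL-8 quantified by ELISA and compared against the DMSO baseline, with SRB total-protein staining in parallel cultures for cytotoxicity.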
# [4] = read-out: Intercellular Adhesion Molecule 1 (ICAM1), ICAM1 (gene 3383); assay: BSK_BE3C_ICAM1: BioMAP Diversity Plus: BE3C Assay for Intercellular Adhesion Molecule 1 (ICAM1) Biomarker Activity (AID 2284278); details: primary human bronchial epithelial cells;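 further: cell-surface ICAM-1 protein level quantified by ELISA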
# Summary of the method: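 Primary human bronchial epithelial cells in BE3C system, 24 h after chemical dosing; cell-surface ICAM-1 measured by ELISA relative to DMSO. Parallel SRB staining (0.1% SRB after 10% TCA fixation, read at 560 nm) assessed cytotoxicity.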
# [5] = read-out: Interferon-inducible T-cell alpha chemoattractant (ITAC), CXCL11 (gene 6373); assay: BSK_BE3C_ITAC: BioMAP Diversity Plus: BE3C Assay for Interferon-inducible T-cell alpha chemoattractant (ITAC) Biomarker Activity (AID 2284279); details: primary human bronchial epithelial cells
# Summary of the method: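 Steps: dose human bronchial epithelial cells with chemical; incubate 24 h; measure I-TAC by ELISA; fit endpoint in positive direction against DMSO control. Cytotoxicity was checked in parallel cultures by SRB staining at harvest.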
# [6] = read-out: Interleukin-8 (IL8), CXCL8 (gene 3576); assay: BSK_BE3C_IL8: BioMAP Diversity Plus: BE3C Assay for Interleukin-8 (IL8) Biomarker Activity (AID 2284280); details: primary human bronchial epithelial cells
# Summary of the method: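 IL-8 signal gain, normalised to DMSO vehicle, was scored after a 24 h chemical exposure of primary human bronchial epithelial cells, with detection by ELISA.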
# [7] = read-out: Epidermal growth factor receptor (EGFR), EGFR (gene 1956); assay: BSK_BE3C_EGFR: BioMAP Diversity Plus: BE3C Assay for Epidermal growth factor receptor (EGFR) Biomarker Activity (AID 2284281); details: primary human bronchial epithelial cells
# Summary of the method: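 Compound is added to human bronchial epithelial cells, cells incubate 24 h, then EGFR is detected by ELISA. Values reflect positive-direction fitting relative to DMSO.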
# KRT18 (gene 3875) = assay: BSK_BE3C_Keratin818: BioMAP Diversity Plus: BE3C Assay for Keratin 818 Biomarker Activity (AID 2284282); details: primary human bronchial epithelial cells
# Summary of the method: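 Primary human bronchial epithelial cells treated 24 h; Keratin 8/18 quantified by ELISA, fit relative to DMSO. Cytotoxicity tracked in parallel cultures by sulforhodamine B total-protein staining.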
# [8] = read-out: Matrix Metallopeptidase 9 (MMP9), MMP9 (gene 4318); assay: BSK_BE3C_MMP9: BioMAP Diversity Plus: BE3C Assay for Matrix Metallopeptidase 9 (MMP9) Biomarker Activity (AID 2284283); details: primary human bronchial epithelial cells
# Summary of the method: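 MMP9 is measured by ELISA after a 24 h compound exposure of primary human bronchial epithelial cultures. Parallel SRB staining gives overt cytotoxicity. Values fitted in the positive direction against DMSO.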
# [9] = read-out: Plasminogen activator inhibitor-1 (PAI1), SERPINE1 (gene 5054); assay: BSK_CASM3C_PAI1: BioMAP Diversity Plus: CASM3C Assay for Plasminogen activator inhibitor-1 (PAI1) Biomarker Activity (AID 2284284); details: primary human coronary artery smooth muscle cells;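 further: PAI-1 protein level measured by ELISA 24 h after dosing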
# [10] = read-out: Vascular cell adhesion molecule 1 (VCAM1), VCAM1 (gene 7412); assay: BSK_IMphg_VCAM1: BioMAP Diversity Plus: IMphg Assay for Vascular cell adhesion molecule 1 (VCAM1) Biomarker Activity (AID 2284286); details: primary human endothelial cells with macrophages
# Summary of the method: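 Human venular endothelial cells co-cultured with macrophages; VCAM-1 quantified by ELISA 24 h after dosing, fitted in the positive direction against DMSO. Cytotoxicity was checked in parallel cultures by SRB total-protein staining (0.1% SRB after 10% TCA fixation, 560 nm).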
# CD40, CD40 (gene 958) = assay: BSK_IMphg_CD40: BioMAP Diversity Plus: IMphg Assay for CD40 Biomarker Activity (AID 2284288); details: primary human endothelial cells with macrophages
# Summary of the method: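 Venular endothelial cells co-cultured with macrophages (human primary), CD40 measured by ELISA 24 h after dosing. Positive-direction fit vs DMSO baseline; cytotoxicity tracked by SRB total-protein staining in parallel cultures.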
# [11] = read-out: Interleukin-1 alpha (IL1a), IL1A (gene 3552); assay: BSK_IMphg_IL1a: BioMAP Diversity Plus: IMphg Assay for Interleukin-1 alpha (IL1a) Biomarker Activity (AID 2284290); details: primary human endothelial cells with macrophages
# Summary of the method: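 Human venular endothelial cells co-cultured with macrophages, IMphg system. IL-1α is measured by ELISA 24 h after dosing and fitted in the positive direction against DMSO. Cytotoxicity is assessed by SRB staining of parallel cultures.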
# [12] = read-out: E-selectin (Homo sapiens) (UniProt P16581); assay: BSK_IMphg_ESelectin: BioMAP Diversity Plus: IMphg Assay for Eselectin Biomarker Activity (AID 2284291); details: primary human endothelial cells with macrophages
# Summary of the method: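 Human venular endothelial cell–macrophage co-culture, E-selectin measured by ELISA 24 h after chemical dosing. Signal fitted in the positive direction against DMSO as negative control and baseline.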
# [13] = BSK_IMphg_SRB: Viability Assessment in the BioMAP Diversity Plus: IMphg Assay (AID 2284292); details: primary human endothelial cells with macrophages;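 further: measured one day after compound addition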
# Summary of the method: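 Human venular endothelial cells with macrophages, 24 h after chemical dosing; total protein by 0.1% SRB staining after 10% TCA fixation, read at 560 nm. Positive-direction fitting versus DMSO baseline.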
# [14] = read-out: Macrophage colony-stimulating factor (MCSF), CSF1 (gene 1435); assay: BSK_IMphg_MCSF: BioMAP Diversity Plus: IMphg Assay for Macrophage colony-stimulating factor (MCSF) Biomarker Activity (AID 2284293); details: primary human endothelial cells with macrophages
# Summary of the method: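 Co-culture of human venular endothelial cells and macrophages, 24 hours of chemical exposure. M-CSF quantified by ELISA, with parallel SRB total-protein staining for cytotoxicity; activity fitted relative to DMSO.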
# [15] = read-out: Interleukin-10 (IL10), IL10 (gene 3586); assay: BSK_IMphg_IL10: BioMAP Diversity Plus: IMphg Assay for Interleukin-10 (IL10) Biomarker Activity (AID 2284294); details: primary human endothelial cells with macrophages
# Summary of the method: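 Human venular endothelial cells cocultured with macrophages, dosed 24 h; IL-10 measured by ELISA, activity relative to DMSO. Cytotoxicity assessed in parallel cultures by sulforhodamine B total-protein staining.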
# [16] = read-out: TIMP metallopeptidase inhibitor 2 (TIMP2), TIMP2 (gene 7077); assay: BSK_hDFCGF_TIMP2: BioMAP Diversity Plus: hDFCGF Assay for TIMP metallopeptidase inhibitor 2 (TIMP2) Biomarker Activity (AID 2284289); details: primary human foreskin fibroblasts
# Summary of the method: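 Primary human foreskin fibroblasts in the hDFCGF system, dosed for 24 h; TIMP-2 level measured by ELISA, fitted in the positive direction against DMSO; cytotoxicity checked in parallel by sulforhodamine B total protein staining.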
# Sequence of E-selectin (Homo sapiens) (P16581 whole entry, looked up): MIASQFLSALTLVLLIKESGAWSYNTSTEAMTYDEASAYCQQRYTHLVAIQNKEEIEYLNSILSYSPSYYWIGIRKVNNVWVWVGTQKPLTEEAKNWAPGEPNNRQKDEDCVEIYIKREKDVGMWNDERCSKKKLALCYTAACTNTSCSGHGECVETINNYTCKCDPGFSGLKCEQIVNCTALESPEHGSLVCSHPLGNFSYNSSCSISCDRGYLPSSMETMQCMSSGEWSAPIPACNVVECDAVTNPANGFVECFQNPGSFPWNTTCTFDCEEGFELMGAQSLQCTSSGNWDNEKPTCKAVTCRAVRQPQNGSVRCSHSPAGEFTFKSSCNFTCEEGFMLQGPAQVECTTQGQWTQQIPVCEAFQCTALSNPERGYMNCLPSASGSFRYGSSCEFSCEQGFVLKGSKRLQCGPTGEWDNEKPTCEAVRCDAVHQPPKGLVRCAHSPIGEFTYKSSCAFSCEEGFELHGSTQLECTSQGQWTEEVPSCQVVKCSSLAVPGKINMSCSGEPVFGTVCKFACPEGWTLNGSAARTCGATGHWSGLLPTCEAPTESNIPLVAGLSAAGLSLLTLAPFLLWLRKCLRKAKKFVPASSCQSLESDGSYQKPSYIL
Structure (SMILES),outcome [1],outcome [2],outcome [3],outcome [4],outcome [5],outcome [6],outcome [7],outcome (KRT18 (gene 3875)),outcome [8],outcome [9],AC50 [10],"AC50 (CD40, CD40 (gene 958))",outcome [11],outcome [12],outcome [13],outcome [14],outcome [10],"outcome (CD40, CD40 (gene 958))",outcome [15],outcome [16]
O=C(O)C(F)(F)C(F)(F)C(F)(F)C(F)(F)C(F)(F)C(F)(F)C(F)(F)C(F)(F)C(F)(F)C(F)(F)C(F)(F)C(F)(F)F,inactive,inactive,inactive,inactive,inactive,inactive,inactive,inactive,inactive,inactive,15.2 µM (active) and 19.4 µM (active),13.3 µM (active) and 16.4 µM (active),inactive,inactive,inactive,inactive,,,,
FC(F)(F)C(F)(F)C(F)(F)C(F)(F)C(F)(F)C(F)(F)C(F)(F)I,inactive,inactive,inactive,inactive,inactive,inactive,inactive,inactive,inactive,inactive,,,inactive,inactive,inactive,inactive,inactive,inactive,,
CCCCCCCCC(F)(F)C(F)(F)C(F)(F)C(F)(F)C(F)(F)C(F)(F)F,inactive,inactive,inactive,inactive,inactive,inactive,inactive,inactive,inactive,inactive,,,inactive,inactive,inactive,inactive,inactive,inactive,inactive,
Cc1ccc(S(=O)(=O)OCC(F)(F)C(F)(F)C(F)(F)C(F)(F)C(F)(F)C(F)F)cc1,inactive,inactive,inactive,inactive,inactive,inactive,inactive,inactive,inactive,inactive,,,inactive,inactive,inactive,inactive,inactive,inactive,,inactive
